Compound activity as filed in PubChem.
Jurkat NFkB inh – inhibitors of the PMA/ionomycin-induced NF-kB reporter in Jurkat cells; PMA/ionomycin-induced NF-kB luciferase reporter, luminescence; inhibition, % at 4 µM; 330,000 compounds, 0.53% hits; in the data active = inhibition above about 50%
Mdm2 MdmX PPI – disrupts the human Mdm2-MdmX interaction; O15151+Q00987; SaOS-2 split-luciferase Mdm2/MdmX complementation, luminescence; inhibition, % at 8 µM; 330,000 compounds, 3% hits;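 active = inhibition of at least 50% at 8 µM in the primary screen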
Beta cell apopt – blocks beta cell apoptosis; INS-1E cytokine-induced death, ATP luminescence, 48 h; percent of positive-control rescue, neutral wells zero; 300,000 compounds, 0.8% hits; protection from apoptosis, % (test concentration not listed);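 active = Every replicate reaches about 75%, or at least half do and their mean reaches it too, limit read from the data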;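 note: 0% = cytokine-treated negative control wells and 100% = positive control rescue; higher means more ATP so stronger rescue from cytokine killing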
Gli-Sufu antag – antagonists of Gli-Sufu signaling | Sufu-KO-LIGHT fibroblasts, Gli luciferase reporter luminescence | AID 588413 | inhibition, % at 5 µM | 340,000 compounds, 0.74% hits;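 active = inhibition above about 55%, limit read from the data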;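 note: 0% = DMSO-treated cells and 100% = wells with medium but no cells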
697 NFkB inh – lowers PMA/ionomycin-induced NF-kB signal in 697 B cells; 697 B-cell NF-kB luciferase reporter, 16 h; inhibition, % at 4 µM; 330,000 compounds, 0.33% hits; AID 435022; in the data active = inhibition above about 35%
Mdm2 MdmX conf – human Mdm2/MdmX binding inhibition, confirmed; shares compounds with Mdm2 MdmX PPI; luminescent assay; inhibition, % at 8 µM; 10,000 compounds, 55% hits; AID 489028; in the data active = inhibition above about 40%
FLuc counter – full-length luciferase inhibition in Mdm2/MdmX counter-screen; shares compounds with Mdm2 MdmX PPI; SaOS-2 full-length luciferase counterscreen, luminescence; inhibition, % at 8 µM; 6,200 compounds, 77% hits;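 active = mean inhibition at 8 µM reaching about 37%, which flags the compound as non-specific, limit read from the data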;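 note: p53-null SaOS-2 cells with luciferase driven by a doxycycline-inducible promoter; compound on cells about two nights before reading with doxycycline added after day one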
* marks the source's active call; other numbers are inactive results; / = no result shown. Most compounds without a hit are left out; they make up all but 4% or so of the library.

SMILES | Jurkat NFkB inh | Mdm2 MdmX PPI | Beta cell apopt | Gli-Sufu antag | 697 NFkB inh | Mdm2 MdmX conf | FLuc counter
O=C(/C=C/c1ccc(Cl)c([N+](=O)[O-])c1)Nc1ccc(NC(=O)c2ccco2)cc1 | / | / | / | 42 | / | / | /
Cc1ccc(NC2=NCC(=O)N2Cc2cccs2)cc1C | 2 | -9 | 0 | -15 | -10 | / | /
O=C(c1ccccc1)N1CCN(c2ccc(N3CCOCC3)nn2)CC1 | 18 | 28 | -1 | -9 | 7 | / | /
O=[N+]([O-])c1cccc2c3c([nH]c12)CCCC3 | 9 | 22 | 4 | 4 | -5 | / | /
O=[N+]([O-])c1ccc(/C=N/n2cnc3ccccc32)s1 | -3 | 70* | 112* | 15 | -1 | 60* | 10
COc1ccc(/C=N\NC(=O)c2ccccc2Cl)cc1COc1c(F)c(F)c(F)c(F)c1F | 8 | 56* | 4 | -3 | -12 | 22 | /
COc1cc(C(=O)Nc2nc(C)c(Cc3ccc4c(c3)OCO4)s2)cc(OC)c1OC | 47 | 79* | 43 | 11 | -5 | 67* | 76*
CCOc1ccc(NC(=O)c2ccncc2)cc1 | -18 | -5 | / | -2 | -23 | / | /
NC(=O)c1ccc(Nc2ccc([N+](=O)[O-])cc2[N+](=O)[O-])cc1 | -5 | 5 | 2 | 4 | 6 | / | /
O=C(COc1ccc2c(-c3ccccc3)cc(=O)oc2c1)NCc1ccccn1 | -11 | 25 | 0 | -11 | 24 | / | /
Cc1ccc(S(=O)(=O)c2c(N)n(CCCN(C)C)c3nc4ccccc4nc23)cc1 | 6 | 54* | / | -5 | 7 | 11 | /
COc1cc(C(=O)NCC2CCCO2)ccc1OCc1ccccc1Cl (centres undefined) | 2 | 25 | 4 | -10 | -12 | / | /
Cc1cc(C(F)(F)F)nn1CC(=O)NCc1cccs1 | -20 | -16 | -1 | -13 | 1 | / | /
Cc1nc(SCc2nc3c([N+](=O)[O-])cccc3[nH]2)c2oc3ccccc3c2n1 | -11 | 58* | -7 | 21 | -15 | 14 | /
Cc1cc(C(=O)COC(=O)C2=COCCO2)c(C)n1-c1ccccc1 | -23 | 83* | -4 | -4 | -124 | 84* | 32
CN1CCN(c2ccc([N+](=O)[O-])cc2/C=N/NC(=O)c2cccc([N+](=O)[O-])c2)CC1 | -5 | 51* | 1 | / | 22 | -4 | /
Cc1cccc(/C=C2/Sc3ccc(C(=O)NCCN4CCCC4)cc3NC2=O)c1 | 11 | 72* | -3 | 7 | -5 | 13 | /
Cc1ccccc1CS(=O)(=O)c1nnc([C@H](Cc2ccccc2)NC(=O)OC(C)(C)C)o1 | 15 | 100* | 93* | -1 | -18 | 53* | 1
Oc1ccc2ccccc2c1C=NNc1ccccn1 | / | / | / | 25 | / | / | /
COc1ccc(C(=O)COC(=O)C(CCSC)NC(=O)COc2ccccc2)c(OC)c1 (centres undefined) | -8 | 17 | 0 | 0 | 16 | / | /
COc1ccc([C@H]2CC(=O)C=C(c3ccc(C)c(F)c3)C2)cc1 | 7 | -29 | -3 | -14 | -1 | / | /
CCC(=O)N1N=C(c2cccs2)CC1c1ccc(C)cc1 (centres undefined) | -4 | -12 | 3 | -3 | -5 | / | /
CCN(CC)CCNC(=O)CNC(=O)c1nn(-c2ccc(OC)c(OC)c2)c(=O)c2ccccc12 | -28 | 10 | -1 | 0 | -10 | / | /
COc1ccc2cc1Oc1ccc(cc1)C[C@H]1c3c(cc4c(c3Oc3cc5c(cc3OC)CCN(C)[C@@H]5C2)OCO4)CCN1C | 23 | 100* | / | -14 | -23 | 87* | 32
CCN(CC)S(=O)(=O)c1ccc(N2CCOCC2)c(NC(=O)c2ccc(F)cc2)c1 | -8 | 6 | 3 | -3 | 17 | / | /
SMILES | Jurkat NFkB inh | Mdm2 MdmX PPI | Beta cell apopt | Gli-Sufu antag | 697 NFkB inh | Mdm2 MdmX conf | FLuc counter
C1=CC2=NC34CCCCC3CC3=C(CCCC3)N4C2=CC1=NC1CCCCC1 (centres undefined) | 0 | 100* | -2 | -1 | -6 | 78* | 38*
CCCCCn1c(=NC(=O)c2cccnc2)c(C#N)cc2c(=O)n3cccc(C)c3nc21 | 23 | 73* | 14 | -17 | -12 | 51* | 42*
CCOc1ccccc1CN1CCN(Cc2[nH]c3ccccc3c2C)CC1CCO (centres undefined) | 10 | 10 | 3 | 15 | 11 | / | /
CC(C)(C)C(=O)/C(=C/c1ccc(Cl)cc1)n1cncn1 | 48 | 99* | -52 | -7 | -21 | 100* | 0
COC(=O)c1sccc1NC(=O)c1c(F)c(F)c(F)c(F)c1F | 7 | 75* | -2 | -1 | -8 | 21 | /
O=C1CN(c2nc(-c3cccnc3)nc3scc(-c4ccccc4)c23)CCN1 | -5 | 2 | 8 | 32 | -12 | / | /
CCN(c1ccccc1)S(=O)(=O)c1ccc(Oc2ccc(-n3ccnc3)cc2)nc1 | 17 | 59* | 13 | -17 | -1 | 58* | 63*
COc1ccc(CNc2cc(C)nc3ccc(OC)cc23)cc1 | 12 | 52* | 18 | 32 | -27 | 28 | /
C(=N\Nc1nc(Nc2ccccc2)nc(N2CCCCC2)n1)/c1ccco1 | 10 | 24 | 18 | / | 5 | / | /
O=S(=O)(NCCCSc1ccccc1)c1ccccc1F | 4 | -11 | -5 | -16 | 4 | / | /
CCC(=O)N/C(N)=N/c1nc(C)c2cc(OC)ccc2n1 | -60 | 62* | -5 | 1 | -89 | 41* | 61*
Cc1cc(C(=O)N/N=C/c2cc(Br)cc(Br)c2OC(=O)c2cccc(F)c2)n[nH]1 | 0 | 51* | 97* | 16 | 5 | 64* | 43*
C#CCOCCOCCOCCNc1nc(N2CCN(C(=O)[C@H](C(C)C)n3cc(CCO)nn3)CC2)nc(N2CCN(C(=O)[C@H](C)n3cc(CCCN=C(N)N)nn3)CC2)n1 | / | / | / | 11 | / | / | /
CC(C)(C)N1CC(C(=O)O)CC1=O (centres undefined) | 4 | 0 | -9 | 4 | 17 | / | /
CCOc1ccccc1CNS(=O)(=O)c1cc(-c2cc(C)no2)ccc1OC | 6 | -7 | -1 | -1 | 9 | / | /
Cc1ccccc1-c1nc2cc(Cl)ccc2c(=O)o1 | 11 | 52* | -1 | 14 | 3 | 50* | 76*
Cc1cn([C@H]2C[C@H](O)[C@@H](CCC(=O)NCCCn3ccnc3)O2)c(=O)[nH]c1=O | / | -9 | / | -6 | 6 | / | /
Cc1ccc2c(c1)sc1nc(=O)n(-c3ccc(Cl)cc3)c(=O)n12 | -35 | -30 | 10 | -32 | -10 | / | /
NNC(=O)c1ccc(CSc2cccc3cccnc23)cc1 | -14 | 0 | 2 | -12 | 17 | / | /
CCc1ccc2c(COC(=O)C3CC(=O)N(CCc4ccccc4)C3)cc(=O)oc2c1 (centres undefined) | 3 | -9 | / | -5 | -11 | / | /
C/C(=N\NC(=O)c1cc(-c2cccnc2)nc2ccccc12)c1ccccc1O | 23 | 63* | 86* | 34 | -31 | 51* | 39*
